LMNA splice mod – modulators of lamin A splicing; HeLa LMNA splicing GFP/RFP minigene ratio, 48 h; Potency, µM (highest dose often 46.1 µM), for inactives: at the top dose ratio change, negative = inhibition, most hits filed as inhibitors; actives 0.01% (n = 200,000); active = well fitted inhibition curve with a large enough effect in the signal ratio, with a control signal flat, not every such curve was filed as active; inconclusive = small, poorly fitted or top-dose-only effect, or effect the other way, or a change in a side signal; the % refers to the signal ratio; also: potency is read from the fitted curve at half-maximal effect
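S3 HeLa cells stably expressing lamin A-EGFP splicing minigene plus DsRed2, 600 cells/well, 48 h compound exposure at 37C. Laser-scanning cytometry; analysed as GFP (500-530 nm)/RFP (575-640 nm) total intensity ratio; 0.5% DMSO vehicle.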
ALDH1A1 block – blocks purified human ALDH1A1 activity. actives 7.3% (n = 220,000). Potency, µM (highest dose often 75.3 µM), for the others: top-dose activity, negative = inhibition, actives largely listed as inhibitors. Purified ALDH1A1, NADH fluorescence, propionaldehyde substrate. P00352;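 also: potency is read from the fitted curve at half-maximal effect; plate controls were no enzyme wells and a reference inhibitor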
HPGD block – blocks human HPGD enzyme activity; AID 894; actives 4.3% (n = 150,000); Potency, µM, for the others: at the top dose activity change, negative = inhibition, hits mostly inhibitors; P15428; purified HPGD, NADH fluorescence kinetic, PGE2 substrate; also: potency is read from the fitted curve at half-maximal effect
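NADH formation kinetics: reaction with 30 uM PGE2 and 1 mM NAD+ (final), 20 nM enzyme, Tris-HCl pH 8 with Tween 20, after 15 min compound preincubation at room temperature. Fluorescence change, last versus first of five reads.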
ALOX12 inhib – inhibitors of human 12-lipoxygenase (ALOX12). actives 0.12% (n = 150,000). purified 12-hLO, xylenol orange hydroperoxide absorbance. P18054. Potency, µM (series often up to 57.1 µM), for the others: at the highest dose activity change, negative = inhibition, most hits filed as inhibitors; active = well fitted inhibition curve with a large enough effect; inconclusive = small, poorly fitted or top-dose-only effect; also: potency is read from the fitted curve at half-maximal effect; nearly all actives have a fitted effect of over 55% in size
Target sequence (P18054 whole entry, looked up): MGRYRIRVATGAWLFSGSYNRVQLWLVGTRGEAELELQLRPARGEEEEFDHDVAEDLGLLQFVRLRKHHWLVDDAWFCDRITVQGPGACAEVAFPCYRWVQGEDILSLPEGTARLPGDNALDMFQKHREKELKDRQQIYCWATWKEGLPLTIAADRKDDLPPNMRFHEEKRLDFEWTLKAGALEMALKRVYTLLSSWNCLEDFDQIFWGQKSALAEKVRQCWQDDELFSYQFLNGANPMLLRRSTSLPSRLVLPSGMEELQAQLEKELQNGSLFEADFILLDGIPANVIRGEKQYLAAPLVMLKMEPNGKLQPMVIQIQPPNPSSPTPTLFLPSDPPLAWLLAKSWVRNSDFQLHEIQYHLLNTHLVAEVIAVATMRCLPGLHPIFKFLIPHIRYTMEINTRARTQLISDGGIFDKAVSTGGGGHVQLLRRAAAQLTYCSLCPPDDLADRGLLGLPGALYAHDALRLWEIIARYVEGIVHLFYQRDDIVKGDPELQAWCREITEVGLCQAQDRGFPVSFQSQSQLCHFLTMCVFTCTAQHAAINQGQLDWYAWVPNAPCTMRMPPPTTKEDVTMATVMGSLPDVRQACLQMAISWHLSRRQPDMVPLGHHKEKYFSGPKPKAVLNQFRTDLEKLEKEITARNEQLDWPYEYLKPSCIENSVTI
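Hydroperoxide formation by human 12-lipoxygenase from 40 uM arachidonic acid was followed colorimetrically via ferric-xylenol orange complex, using the 573/405 nm absorbance ratio. Enzyme concentration was 150 nM, with 30 min reaction at room temperature.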
PNC inhibitor – blocks assembly of the perinucleolar compartment; PC3M PTB-GFP, PNC prevalence imaging, 16 h; active compounds read low; AID 2417; actives 3.1% (n = 140,000); activity change (PNC), negative = inhibition, % at 10 µM;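 active = readout at or below -70, meaning at least 70% loss of cells showing the perinucleolar compartment, a nuclear body marking cancer cells; inconclusive = readout between -30 and a set limit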;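 also: plate controls were DMSO wells for no effect and camptothecin positive control wells for full effect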
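Read-out is percentage of cells bearing a perinucleolar compartment, from automated 20x imaging of fixed, Hoechst-stained PC3M PTB-GFP cells. Cells were seeded 4 h, then exposed 16 h to compound (23 nl of library stock) in duplicate plates.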
* marks the source's active call; other numbers are inactive results; ? = inconclusive; . = not tested or not shown; ! = repeats disagree; [ ] = remark or other dose. Only some compounds are listed: those with a hit (about 10% of all), similar ones and a draw of the others. Unless noted, calls follow the shape of the dose curve; as a rule, active = well fitted inhibition curve with a large enough effect (not every such curve was filed as active); inconclusive = small, poorly fitted or top-dose-only effect, or another doubt; inactive = no such curve, though single readings can be large or run the other way. Unless noted, % is scaled to controls: 0 for no effect and ±100 for the full control effect.

SMILES	LMNA splice mod	ALDH1A1 block	HPGD block	ALOX12 inhib	PNC inhibitor
CCOc1ccc(Sc2cc(C(=O)NC(C)c3ccccc3)c3ccccc3n2)cc1 (stereo not drawn)	-2%[46 µM]	.	.	.	.
O=C(c1ccccc1)c1c[nH]c(C(=O)NNc2ccccc2)c1	?	22µM*	.	.	.
CCN1CN(Cc2ccco2)CNC1=S	7%	-7%	-7%	-1%	-82*
C=CCn1c(-c2csc3c2CCC(C)C3)n[nH]c1=S (stereo not drawn)	?	?	20µM*	-16%	?
O=c1cc(C(F)(F)F)nc(-c2cccnc2)[nH]1	.	1%	.	.	.
O=C(NC(=S)N1CCCc2ccccc21)c1ccc([N+](=O)[O-])cc1	?	11µM*	-20%	-5%	?
CCCn1c(CNc2ccccc2O)nc2ccccc21	-15%	13µM*	-3%	-15%	9
N#Cc1c(NC(=O)COC(=O)c2ccc(F)cc2)sc2c1CCC2	5%	4%	-8%	-8%	11
CCOc1ccc2nc(NC(=O)COC)sc2c1	10%	11%	0%	-5%	-22
Cc1ccccc1C(=O)NNC1CC(=O)N(c2ccc3c(c2)OCCO3)C1=O (stereo not drawn)	-6%	-5%	-6%	-3%	-10
O=C1C2C3C=CC(C4CC34)C2C(=O)N1/N=C/c1ccc([N+](=O)[O-])o1 (stereo not drawn)	.	3.2µM*	.	.	.
COc1ccc(C(=O)Nc2cccc(OC(=O)c3ccc(C)c(C)c3)c2)cc1	8%	5%	-12%	-10%	-8
O=C(O)c1cccc(NC2=C(Cl)C(=O)c3ccccc3C2=O)c1	.	32µM*	.	.	.
Cc1ccc(C(=O)Nc2ncc(Cc3ccc(SC(F)F)cc3)s2)cc1	?	0%	-6%	0%	-82*
CCOc1ccc(C(=O)NCC2CCCO2)cc1 (stereo not drawn)	-5%	5%	16µM*	-4%	-2
O=c1[nH]c(NCc2ccccc2)nc2c1CCCC2	-15%	-4%	13µM*	7%	-23
CCOC(=O)c1cc(-c2ccc(OC)cc2)n(CCC(=O)NCc2ccccc2OC)c1C	-4%[46 µM]	.	.	.	.
C=CC[C@@H]1C=C[C@@H](O/N=C\[C@@H](OC)[C@H](C)/C=C\CC(=O)OC)[C@@H](CO)O1	.	2%[13.5 µM]	.	.	.
O=C(/C=C/c1ccc2c(c1)OCO2)c1cccs1	.	?	?	-25%	.
CC1=CC(C)(C)NC(=S)N1c1cccc2cc(S(=O)(=O)O)ccc12	.	28µM*	.	.	.
COC(=O)C1=COC(O[C@H]2OC(CO)[C@H](O)C(O)C2O)[C@H]2C1C(=O)C[C@@H]2C (stereo partly drawn)	.	0%	-3%	.	.
Cc1ccc(CN2C(=O)C3CCCN3c3ccc(S(=O)(=O)N4CCOCC4)cc32)cc1 (stereo not drawn)	2%	14µM*	-12%	-29%	5
COc1ccc(S(=O)(=O)N2CCOCC2)cc1NC(=O)c1cc2c(s1)CCCC2	?	4µM*	?	5%	-1
O=S(=O)(NCCCCCCc1ccccc1)c1cccc2c(Cl)cccc12	.	?	-21%	-4%	.
Cc1cccc(NC(=S)N(Cc2cccs2)Cc2cc3cc(C)cc(C)c3[nH]c2=O)c1	-9%	21%	-17%	9%	2
SMILES	LMNA splice mod	ALDH1A1 block	HPGD block	ALOX12 inhib	PNC inhibitor
C(=C\c1ccccc1)/C=N/N1CCN(Cc2ccccc2)CC1	-9%[46 µM]	-12%	.	.	.
CO[Si](CCCNCCC[Si](OC)(OC)OC)(OC)OC	.	2%	-6%	2%	.
CC(=O)OC[C@@H]1O[C@H](CCO/N=C(\C)CCN2CCc3nc(-c4ccccc4)c(-c4ccccc4)cc3C2)C=C[C@@H]1OC(C)=O	.	-6%[13.5 µM]	.	.	.
C=CCn1c(SCC(N)=O)nc2scc(-c3ccc(C)o3)c2c1=O	.	10µM*	.	.	.
COc1ccc2nc(C)cc(SCC(=O)N/N=C/c3ccc(O)c(O)c3)c2c1	.	28µM*	.	.	.
C=CCOC(=O)C1=C(C)OC(N)=C(C#N)C1c1ccccc1F (stereo not drawn)	-7%	-6%	-13%	-16%	-27
COc1ccc(-c2nn(CCC#N)cc2/C=N/O)cc1	-7%[46 µM]	-2%	.	.	.
Cc1nc2ccccn2c1C(=O)CSc1ccccc1	30%[9.22 µM]	-14%	.	.	.
CCOC(=O)C1=C(C)NC(=O)N[C@@H]1c1coc2cc(C)cc(C)c2c1=O	.	5%[13.5 µM]	-1%	-2%[11.4 µM]	.
Cc1cc(C)cc(-n2cnc3cc(C(=O)NC4CCCCCC4)ccc32)c1	-19%[46 µM]	.	.	.	.
O=C(CN1CCCN(Cc2cccc(F)c2)S1(=O)=O)Nc1ccc2c(c1)OCCO2	-3%[46 µM]	.	.	.	.
CCCCC(=O)Nc1sc2c(c1C(=O)OCC)CCC(C=O)=C2Cl	?	10µM*	-12%	-1%	-5
CCC(c1nnnn1CCOC)N(Cc1cc2cc(C)c(C)cc2[nH]c1=O)CC1CCCO1 (stereo not drawn)	12%	-16%	-6%	1%	23
C=CCNC(=S)NNC(=O)c1ccccc1	-5%	-3%	2%	2%	?
COc1ccc(-c2cc(C(C)=O)c(C)n2CCC(=O)Nc2ccc(C)c(Cl)c2)cc1	15%[46 µM]	.	.	.	.
COc1nc(N/N=C/c2ccc(-c3ccccc3[N+](=O)[O-])o2)nc(N2CCOCC2)n1	-20%	8.9µM*	-14%	1%	-5
CCc1nc(C)cn1S(=O)(=O)c1cc(C)c(OC)c(C)c1C	?	25µM*	-9%	7%	-1
Cc1cc2ccccc2c(=O)n1CC(=O)NCCC1=CCCCC1	?	25µM*	.	.	.
CC1CCCC(C)N1c1nnc(N)s1 (stereo not drawn)	-2%	18%	28µM*	-6%	51
O=C(c1cc2ncc(Br)cn2n1)N1CCOCC1	1%	3%	22µM*	1%	-5
Cc1ccc(NC(=O)CN(C)C(=O)Cn2cc(C(F)(F)F)ccc2=O)cc1	-2%	11%	.	-3%	-80*
COc1ccccc1COn1c(=O)c(-c2ccco2)[n+]([O-])c2ccccc21	1%[46 µM]	22µM*	.	.	.
COCCNC(=O)CCCCCn1c(=S)[nH]c2ccccc2c1=O	15%	3%	13µM*	-2%	128
COc1ccc(N2C(=O)C(Cl)=C(Oc3cccc(OC)c3)C2=O)cc1	?	18µM*	.	.	.
N#C/C(=C\c1cccn1-c1ccccc1)C(=O)NC1CCCCC1	?	7.1µM*	-19%	1%	11
O=C(Nc1ccc2c(c1)OCCO2)C1CCN(S(=O)(=O)c2cccc3nsnc23)CC1	-8%	?	-15%	1%	-81*
Cc1ccc(-c2nnc(N3CCN(C(=O)CN4CCOCC4)CC3)c3ccccc23)cc1	-19%	18µM*	-10%	-2%	?
Cc1nc(N)sc1-c1csc(Nc2ccccc2)n1	7%	18µM*	-8%	-5%	-14
COc1cccc2c1NC(C(=O)O)C1CC=CC21 (stereo not drawn)	-11%	8.9µM*	?	-1%	-10
CCn1c(SCC(=O)Nc2ccccc2OC)nc2ccccc2c1=O	?	-6%	-16%	-8%	?

Source: PubChem BioAssay (National Center for Advancing Translational Sciences (NCATS))
